Out of some 200,000 compounds screened, about 360 (0.18%) were called active. This is one part of a sample in which actives are shown more often than they occur. Values without a mark were called inactive. No stated cut-off is given here; in the data, active means inhibition above about 25%; inactive means the rest.

Chain of Toll-like receptor 4 (Homo sapiens) + Myeloid differentiation primary response protein MyD88 (Homo sapiens) (O00206 whole entry, looked up): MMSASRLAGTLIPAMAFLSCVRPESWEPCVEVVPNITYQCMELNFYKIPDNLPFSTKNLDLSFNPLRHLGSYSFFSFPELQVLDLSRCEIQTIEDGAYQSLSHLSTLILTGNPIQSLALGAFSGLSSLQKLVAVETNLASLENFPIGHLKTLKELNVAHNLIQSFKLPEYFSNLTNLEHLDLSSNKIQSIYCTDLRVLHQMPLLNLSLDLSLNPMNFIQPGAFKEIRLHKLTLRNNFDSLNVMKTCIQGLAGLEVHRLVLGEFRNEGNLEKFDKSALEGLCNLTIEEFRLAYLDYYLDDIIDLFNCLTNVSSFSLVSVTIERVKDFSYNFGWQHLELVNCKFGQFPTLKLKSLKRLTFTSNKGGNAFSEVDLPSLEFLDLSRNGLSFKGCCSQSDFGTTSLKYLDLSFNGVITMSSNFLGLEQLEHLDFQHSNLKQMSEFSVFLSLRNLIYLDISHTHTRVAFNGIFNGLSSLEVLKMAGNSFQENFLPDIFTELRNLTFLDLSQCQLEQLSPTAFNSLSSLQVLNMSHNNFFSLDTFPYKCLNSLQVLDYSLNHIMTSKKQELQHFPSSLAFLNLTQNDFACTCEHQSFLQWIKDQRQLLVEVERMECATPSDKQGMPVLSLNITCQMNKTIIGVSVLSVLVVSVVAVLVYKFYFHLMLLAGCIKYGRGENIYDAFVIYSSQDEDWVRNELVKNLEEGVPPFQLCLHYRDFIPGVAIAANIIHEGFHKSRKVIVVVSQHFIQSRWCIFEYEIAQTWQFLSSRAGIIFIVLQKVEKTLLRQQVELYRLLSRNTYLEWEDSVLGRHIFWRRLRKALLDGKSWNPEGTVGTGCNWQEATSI
Chain of Toll-like receptor 4 (Homo sapiens) + Myeloid differentiation primary response protein MyD88 (Homo sapiens) (Q99836 whole entry, looked up): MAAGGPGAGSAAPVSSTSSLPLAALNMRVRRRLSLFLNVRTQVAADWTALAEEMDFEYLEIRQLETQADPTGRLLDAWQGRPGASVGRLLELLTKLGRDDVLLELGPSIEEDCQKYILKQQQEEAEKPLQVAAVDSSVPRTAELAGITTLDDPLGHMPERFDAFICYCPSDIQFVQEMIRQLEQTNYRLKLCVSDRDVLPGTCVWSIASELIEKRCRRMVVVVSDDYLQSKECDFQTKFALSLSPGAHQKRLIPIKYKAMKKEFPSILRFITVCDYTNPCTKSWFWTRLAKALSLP

This experiment has as its target Toll-like receptor 4 (Homo sapiens) + Myeloid differentiation primary response protein MyD88 (Homo sapiens) (UniProt O00206+Q99836). Briefly: inhibitors of TLR4-MyD88 association in cells, primary screen, cell-based, HeLa CL3-4, BLA complementation, FRET ratio (AID 861).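 Further: 0% = vehicle and 100% = reference inhibitor.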 The following applies: HeLa CL3-4 TLR4/MyD88 BLA complementation, at 8.4 µM, stronger effect = higher value.
Turning to `COc1ccccc1CC(=O)Nc1ccc(F)cc1F`, the inhibition (as a rule, the change of the read-out against control, counted positive when it falls) was -14.3%.

As to `Cc1ccc(OCCCC(=O)NC(C)c2ccccc2)c(C)c1` (stereo not drawn), the inhibition was -0.61%.

Regarding `O=C(Nc1ccccc1Cl)/C(Cl)=C(\Cl)S(=O)c1ccccc1` (stereo not drawn), the inhibition was 27% (active).

Regarding `COc1cccc(OC)c1C(=O)Nc1ccc(Cc2ccncc2)cc1`, the inhibition is 13.9%.

Take `CCc1ccc2c(c1)C1(NN=C(c3ccccc3)S1)C(=O)N2` (stereo not drawn): the inhibition is 25.3% (active).

Regarding `CCOc1ccc(N2C(=O)/C(=C/c3ccc(C)o3)N(C)C2=S)cc1`, the inhibition is -6.16%.

Consider `Cc1cc(C)c[n+](-c2nc3ccccc3nc2[N-]S(=O)(=O)c2cccs2)c1`, for which the inhibition was -9.34%.

Take `COC(=O)c1nc2n(n1)C(c1ccc([N+](=O)[O-])cc1)C(C(=O)Nc1ccc(Cl)cc1)=C(C)N2` (stereo not drawn): the inhibition is 4.62%.

Consider `COc1ccc(-c2[nH]ncc2/C=N/NC(=O)c2cc(Br)ccc2O)c(OC)c1`, for which the inhibition is -5.73%.

As for `COc1ccc(C2CC(c3cccs3)=NN2c2ccccc2)cc1` (stereo not drawn), the inhibition is 0.51%.

On to `COc1cccc(/C=C(/CC(=O)Nc2ccc(N3CCOCC3)cc2)c2nc3ccccc3s2)c1`, for which the inhibition is 5.83%.

In the case of `COC(=O)c1cc(C)sc1NC(=O)CC1Nc2ccccc2NC1=O` (stereo not drawn), the inhibition was 5%.

For the compound `CCC(=O)NC(=Nc1nc2ccccc2s1)NC(=O)CC`, the inhibition was -5.21%.

Regarding `O=C(/C=C/c1ccccc1)c1ccoc1`, the inhibition was 4.74%.

For the compound `O=C(NCCc1ccc(F)cc1)c1n[nH]c2ccccc12`, the inhibition is -4.67%.

Consider `Cn1cnnc1SCC(=O)Nc1ccc(N2CCOCC2)cc1`, for which the inhibition was -8.28%.

With `CC(Oc1ccc(Br)cc1Br)C(=O)NC1CCCC1` (stereo not drawn), the inhibition is -3.01%.

For `Cc1nc2ccccc2n1CC(=O)N/N=C/c1cccs1`, the inhibition is -1.34%.

On to `CCc1cccc(CC)c1NC(=O)COc1ccccc1C(=O)c1cc(C#N)c(=O)n(C2CCCCC2)c1`, for which the inhibition is -16.2%.

For the compound `COc1ccc(S(=O)(=O)N2CN(CCc3ccc(OC)c(OC)c3)c3nc4ccccc4nc32)cc1`, the inhibition was 3.83%.

For `CC1=NN(C(=O)CCc2ccccc2O)C(O)(C(F)(F)F)C1` (stereo not drawn), the inhibition was -5.78%.

For the compound `CCN(CC)S(=O)(=O)c1cc([N+](=O)[O-])ccc1N=Nc1c(O)n(C)c2ccccc12`, the inhibition was 6.59%.

Consider `CCOC(=O)Cc1csc(NC(=O)CSc2ccc(Br)cc2)n1`, for which the inhibition is -6.41%.

The values are drawn from PubChem BioAssay AID861 (The Scripps Research Institute Molecular Screening Center, 2007).
